# Data from PubChem BioAssay AID623911 (Vanderbilt High Throughput Screening Facility, 2012).
# The campaign covered roughly 2,100 compounds. About 770 (37%) were called active.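 The calls were made as follows: active = by-eye trace score of 1 for enhancers or -1 for inhibitors, so actives lie on both sides (some results past the limit were not filed as active); inactive = score 0, or 3 fluorescent, or 4 baseline rise.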 The list shows a part of the results.
# Target: G protein-activated inward rectifier potassium channel 2 (Homo sapiens) + G protein-activated inward rectifier potassium channel 1 (Homo sapiens) (UniProt P48051+P48549)
# Sequence (P48051 whole entry, looked up): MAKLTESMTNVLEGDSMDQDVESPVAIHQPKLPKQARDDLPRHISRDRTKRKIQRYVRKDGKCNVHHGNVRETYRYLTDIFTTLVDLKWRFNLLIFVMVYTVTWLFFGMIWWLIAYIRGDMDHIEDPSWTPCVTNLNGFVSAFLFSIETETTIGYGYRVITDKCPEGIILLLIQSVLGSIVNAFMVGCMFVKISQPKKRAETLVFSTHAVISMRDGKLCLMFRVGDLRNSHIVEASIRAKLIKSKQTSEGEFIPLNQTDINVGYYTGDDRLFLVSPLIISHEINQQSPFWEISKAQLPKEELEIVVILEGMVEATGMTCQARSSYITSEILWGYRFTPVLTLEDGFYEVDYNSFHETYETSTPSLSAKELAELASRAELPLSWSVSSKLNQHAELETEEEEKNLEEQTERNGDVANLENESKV
# Sequence (P48549 whole entry, looked up): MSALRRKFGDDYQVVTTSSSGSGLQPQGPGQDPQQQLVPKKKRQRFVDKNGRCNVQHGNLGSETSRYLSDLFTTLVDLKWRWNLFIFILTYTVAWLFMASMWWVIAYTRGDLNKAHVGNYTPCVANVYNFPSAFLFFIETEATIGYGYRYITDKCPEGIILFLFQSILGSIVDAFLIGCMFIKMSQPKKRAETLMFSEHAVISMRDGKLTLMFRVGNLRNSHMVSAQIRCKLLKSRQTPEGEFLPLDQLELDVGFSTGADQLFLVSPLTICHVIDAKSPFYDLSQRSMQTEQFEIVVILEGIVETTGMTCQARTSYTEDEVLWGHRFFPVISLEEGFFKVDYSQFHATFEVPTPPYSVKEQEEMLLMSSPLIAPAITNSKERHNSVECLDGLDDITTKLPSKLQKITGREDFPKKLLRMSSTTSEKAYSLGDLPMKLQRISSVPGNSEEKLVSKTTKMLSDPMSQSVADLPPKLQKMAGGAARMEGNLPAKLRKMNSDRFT
# Assay: GIRK1/2 thallium flux modulators, retest, confirmation, cell-based, HEK293 rmGlu8/hGIRK1/2, FluoZin-2 (AID 623911)
# Details: HEK293 rmGlu8/hGIRK1/2, thallium flux FluoZin-2; actives lie on both sides; glutamate co-added at its EC20 level
row,Compound,manual score
1,CC1CCN(C(C(=O)Nc2ccc3c(c2)OCO3)c2ccccc2)CC1 (stereo not given),-1 (active)
2,CC(C)Sc1nc2c(c(=O)[nH]1)C(c1cccs1)C1=C(CC(C)(C)CC1=O)N2 (stereo not given),-1 (active)
3,Clc1ccccc1-c1nn2c(COc3ccccc3)nnc2s1,0 (inactive)
4,COC(=O)c1c(NC(=S)Nc2ccc(F)cc2[N+](=O)[O-])sc2c1CCCCC2,0 (inactive)
5,COc1ccc(NC(=O)Nc2ccccc2C(=O)N2CCCC2)cc1,1 (active)
6,O=c1cc(Cn2ccnc2)c2cc3c(cc2o1)CCC3,0 (inactive)
7,Fc1ccc(NC(=S)Nc2ccccc2OC(F)F)cc1Cl,1 (active)
8,O=C(Nc1cc(Cl)ccc1Oc1ccccc1)c1ccccc1F,0 (inactive)
9,COc1ccc(NC(=O)C(=O)NNC(=O)c2cccs2)c(OC)c1,1 (active)
10,CNc1nc(Cl)nc(NC(C)(C)C)n1,0 (inactive)
11,c1cn(CC2(Cn3ccnc3)COC2)cn1,0 (inactive)
12,CCC1CCCCN1C(=S)NC(=O)c1ccc([N+](=O)[O-])cc1 (stereo not given),1 (active)
13,O=C(COc1ccc(Cl)cc1Cl)NNC(=S)Nc1ccc(F)cc1,0 (inactive)
14,COC(=O)c1ccc(NC(=S)NC(=O)c2c(Cl)cnn2C)cc1,1 (active)
15,CC(=O)/C(=N\Nc1ccc(Cl)cc1Cl)Sc1cccc2cccnc12,0 (inactive)
16,CC1CC(C)CN(CCCn2c(=S)[nH]c3ccccc3c2=O)C1 (stereo not given),-0.5 (inactive)
17,O=C(CC(=O)Nc1ccccn1)Nc1ccccn1,0 (inactive)
18,CC1CCc2nn(CC(=O)N3CCN(C(=O)c4ccco4)CC3)cc2C1 (stereo not given),0 (inactive)
19,N#C/C(=C\c1ccc(N2CCOCC2)o1)c1nc2ccccc2[nH]1,3 (inactive)
20,CC(=O)C1=C(C)NC(SCC(=O)c2ccc(Cl)cc2Cl)=C(C#N)C1c1ccco1 (stereo not given),-1 (active)
21,S=c1[nH]c2cc(Cl)ccc2s1,1 (active)
22,C/C(=N\NC(=O)c1ccc(Cl)cc1)c1ccc(Br)s1,0.5 (inactive)
23,O=C(O)C1C2C=CC(C2)C1C(=O)NCCc1cccc(Cl)c1 (stereo not given),0.5 (inactive)
24,O=C(Nc1nc(=O)c2ccccc2s1)c1ccccc1,1 (active)

row,Compound,manual score
1,CNC(=S)N/N=C(\C)c1ccc(Cl)s1,1 (active)
2,O=C1NC(=S)S/C1=C\c1ccc(SCc2ccccc2)o1,0.5 (inactive)
3,O=C(NC(=S)Nc1ccc(N2CCOCC2)cc1)c1ccco1,0 (inactive)
4,O=[n+]1c2c(n([O-])c3cc(F)c(N4CCCC4)cc31)CCCC2,3 (inactive)
5,O=C(NC(=S)N1CCCc2ccccc21)c1ccc(Br)cc1,1 (active)
6,Cc1ccccc1C(=O)NNC(=S)NC(=O)c1ccccc1,1 (active)
7,CCCN1CCC(NC(=O)Nc2ccc(F)cc2F)CC1,0 (inactive)
8,Cc1ccccc1C(=O)NNC(=S)NC(=O)COc1ccccc1,1 (active)
9,COc1ccc(-c2nnc3sc(C4CCCCC4)nn23)cc1OC,0 (inactive)
10,CC1CN(S(=O)(=O)c2ccc(C(=O)Nc3nnc(-c4ccc5c(c4)CCCC5)o3)cc2)CC(C)O1 (stereo not given),0 (inactive)
11,CCCC1COC(Cn2cncn2)(c2ccc(C)cc2)O1 (stereo not given),0 (inactive)
12,CCCOC(=S)NC(=O)c1sc2ccccc2c1Cl,1 (active)
13,N[C@@H](Cc1ccccc1)c1nnc(SCc2ccccc2F)o1,0 (inactive)
14,Clc1ccccc1-c1nnc2sc(-c3ccccn3)nn12,0.5 (inactive)
15,CC(C)CN(C(=O)COC(=O)Cc1n[nH]c(=O)c2ccccc12)C1CCS(=O)(=O)C1 (stereo not given),0 (inactive)
16,CC(C)c1nc(N2CCN(C(=O)c3ccccc3)CC2)c(C#N)c2c1COC(C)(C)C2,-1 (active)
17,C=CCN(CC=C)C(=S)NC(=O)c1ccc(C)c(Br)c1,1 (active)
18,O=C(Nc1ccc(-c2nc3ccccc3o2)cc1)c1cc(-n2cnnc2)ccc1Cl,0 (inactive)
19,S=C(NCc1ccco1)N/N=C/c1ccc(Cl)cc1,0 (inactive)
20,S=C(Nc1ccc(Cl)cc1Cl)Nc1ccccc1Oc1ccccc1,0 (inactive)
21,CCOC(=O)c1ccccc1NC(=O)CSc1nnc(COc2ccccc2)n1CC,-0.5 (inactive)
22,Cc1nc(C)c(C(=O)Nc2ccc(Oc3ccccc3)cc2)o1,1 (active)
23,CCSc1nnc(NC(=O)C(Cc2ccccc2)n2cccc2)s1 (stereo not given),0 (inactive)
24,CN1CCN(CC(=O)N2c3ccccc3C(C)(c3ccc(Cl)cc3)CC2(C)C)CC1 (stereo not given),-1 (active)

row,Compound,manual score
1,O=S(=O)(Nc1cc(Sc2cccc3cccnc23)c(O)c2ccccc12)c1ccc(F)cc1,0 (inactive)
2,CC(Nc1nc(N2CCCC2)nc2ccccc12)c1ccccc1 (stereo not given),-1 (active)
3,COc1ccc2nc(/N=C/c3c(C)[nH]n(-c4ccc(C)cc4C)c3=O)sc2c1,1 (active)
4,COc1ccc(/C=C2\SC(=O)NC2=S)cc1OC,1 (active)
5,COc1cc(OC)cc(-c2nnc(Nc3nc4c(F)cccc4s3)o2)c1,0 (inactive)
6,CCCCn1c(SCc2nc(N)nc(Nc3ccccc3C)n2)nc2ccccc2c1=O,0 (inactive)
7,COc1ccc(NC(=O)CSc2nnc(-c3ccccn3)n2Cc2ccco2)cc1OC,0 (inactive)
8,Cc1cc(/C=c2/sc3nc4ccccc4n3c2=O)c(C)n1-c1ccccn1,0 (inactive)
9,CN1C=CC2=C(C#N)C(N)C(C#N)(C#N)C(c3ccccc3)C2C1 (stereo not given),3 (inactive)
10,CC1=NCCN1S(=O)(=O)c1cc(Cl)ccc1Cl,0 (inactive)
11,CCOC(=O)N1CCN(C(=O)CSc2nc3c(c(=O)n2-c2ccccc2OC)SCC3)CC1,0 (inactive)
12,Cc1cccn2c(=O)c3cc(C#N)c(=NC(=O)c4cccnc4)n(CC4CCCO4)c3nc12 (stereo not given),3 (inactive)
13,Cc1cccc(C)c1NC(=O)C(NC(=O)c1ccccn1)c1ccc([N+](=O)[O-])cc1 (stereo not given),0 (inactive)
14,Cn1c(N2CCCC2)nc2c1c(=O)n(Cc1ccc(Cl)cc1)c(=O)n2C,-0.5 (inactive)
15,CN(c1ccccc1C(=O)Nc1ccccc1C(=O)NCc1ccco1)S(C)(=O)=O,0 (inactive)
16,CC(C)OC(=O)c1c(NS(=O)(=O)c2ccccc2)sc2c1CCCC2,1 (active)
17,Cc1ccc(CNC(=O)Cc2csc(Nc3nc(=S)[nH]c4ccccc34)n2)cc1,0.5 (inactive)
18,C=CCn1c(=S)[nH]c2ccccc2c1=O,1 (active)
19,N=c1n(CCN2CCCCC2)c2ccccc2n1CC(O)COc1ccccc1 (stereo not given),-1 (active)
20,CCC(NC(=O)c1ccccc1O)c1ccccc1 (stereo not given),0 (inactive)
21,O=C1CN(C(=O)CSc2nc3ccccc3c(=O)n2Cc2ccc(F)cc2)c2ccccc2N1,0.5 (inactive)
22,O=C(Nc1ccccc1)Nc1nccs1,1 (active)
